Assay results from PubChem BioAssay AID1159580 (chemical genetic matrix, 2015).
In all, about 5,500 compounds went through this assay and about 2,000 (36%) were called active. Inconclusive results (about 18%) are left out. Rule as the data show it: active = normalized growth mostly below about 0.91 (no sharp cut-off); inconclusive = no clear call, values can overlap the other calls; inactive = mostly above about 0.92. This is one part of the list.

Assay: chemical genetic growth profiling, strain panel (AID 1159580);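 also: tested at 20 µM; growth read once vehicle control cultures reached saturation at 30 °C; 1 = growth at the plate median or of vehicle wells; lower values mean less growth of the strain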
Settings: S. cerevisiae deletion strains, growth OD
[1] = locus YAL013W, strain DEP1, hits give low values
[2] = locus YBR229C, strain ROT2, hits give low values
[3] = locus YDL101C, strain DUN1, hits give low values
[4] = locus YDR150W, strain NUM1, hits give low values
[5] = locus YEL061C, strain CIN8, hits give low values
[6] = locus YGR078C, strain PAC10, hits give low values
[7] = locus YGR229C, strain SMI1, hits give low values
[8] = locus YHR030C, strain SLT2, hits give low values
[9] = locus YJR043C, strain POL32, hits give low values
[10] = locus YLR039C, strain RIC1, hits give low values
[11] = locus YLR262C, strain YPT6, hits give low values
[12] = locus YNL153C, strain GIM3, hits give low values
[13] = locus YPL055C, strain LGE1, hits give low values
[14] = locus YPL241C, strain CIN2, hits give low values

Measured: normalized growth

O=c1cc(CO)occ1O
inactive: [1] 1.02 | locus YBR021W, strain FUR4, hits give low values 1 | [2] 1 | locus YCL029C, strain bik1, hits give low values 1.02 | locus YDL035C, strain GPR1, hits give low values 1.03 | locus YDL074C, strain BRE1, hits give low values 1.03 | [3] 1 | locus YDL134C, strain PPH21, hits give low values 1.01 | locus YDL185W, strain tfp1, hits give low values 1.03 | locus YDL192W, strain arf1, hits give low values 1.02 | locus YDR101C, strain arx1, hits give low values 1.03 | [4] 1.01 | locus YDR162C, strain NBP2, hits give low values 1.04 | locus YDR318W, strain mcm21, hits give low values 1.02 | locus YDR388W, hits give low values 1.02 | locus YDR502C, strain sam2, hits give low values 1.03 | [5] 1 | locus YER110C, hits give low values 1.04 | locus YER155C, strain BEM2, hits give low values 1 | locus YER167W, strain BCK2, hits give low values 1.01 | locus YGL078C, strain dbp3, hits give low values 1.03 | locus YGL086W, strain mad1, hits give low values 1 | locus YGL248W, strain PDE1, hits give low values 1 | [6] 1.01 | locus YGR135W, strain pre9, hits give low values 1.05 | [7] 1.01 | locus YGR252W, strain gcn5, hits give low values 1.05 | [8] 1 | locus YHR079C, strain IRE1 (second series), hits give low values 1.03 | locus YHR094C, strain hxt1, hits give low values 1.02 | locus YHR129C, strain ARP1, hits give low values 1.01 | locus YHR200W, strain rpn10, hits give low values 1.03 | locus YIL066C, strain RNR3, hits give low values 1.01 | locus YIL073C, strain SPO22, hits give low values 1.15 | locus YIL125W, strain kgd1, hits give low values 1.02 | locus YIR030C, strain dcg1, hits give low values 1.02 | locus YJL095W, strain BCK1, hits give low values 1.02 | locus YJL134W, strain LCB3, hits give low values 1.01 | locus YJL168C, strain set2, hits give low values 1.04 | locus YJL187C, strain SWE1 (second series), hits give low values 1.01 | [9] 1.02 | locus YKL009W, strain mrt4, hits give low values 1.03 | locus YKL068W, hits give low values 1.01 | locus YKL085W, strain MDH1 (second series), hits give low values 1.01 | locus YKL085W, strain MDH1, hits give low values 1.01 | locus YKR001C, strain vps1, hits give low values 1.03 | [10] 1.04 | locus YLR058C, strain SHM2, hits give low values 1 | locus YLR102C, strain apc9, hits give low values 1.02 | [11] 1.08 | locus YLR268W, strain sec22, hits give low values 1.02 | locus YLR330W, strain CHS5, hits give low values 1 | locus YLR342W, strain FKS1 (second series), hits give low values 1.04 | locus YLR371W, strain rom2, hits give low values 1.04 | locus YLR418C, strain cdc73, hits give low values 1.06 | locus YML016C, strain PPZ1, hits give low values 1 | locus YML032C, strain rad52, hits give low values 1.04 | locus YML124C, strain tub3, hits give low values 1.02 | locus YMR078C, strain ctf18, hits give low values 1.03 | locus YMR223W, strain ubp8, hits give low values 1.06 | locus YMR307W, strain GAS1, hits give low values 1.07 | locus YNL067W, strain RPL9B, hits give low values 1.03 | [12] 1.01 | locus YNL233W, strain BNI4, hits give low values 1.01 | locus YNL250W, strain rad50, hits give low values 1.05 | locus YNL271C, strain bni1, hits give low values 1.02 | locus YNL298W, strain CLA4, hits give low values 1.04 | locus YNL307C, strain MCK1, hits give low values 1.03 | locus YNR052C, strain pop2, hits give low values 1.01 | locus YOL012C, strain htz1 1.34 | locus YOL147C, strain pex11, hits give low values 1.03 | locus YOR061W, strain CKA2, hits give low values 1.01 | locus YOR069W, strain VPS5, hits give low values 1 | locus YOR136W, strain idh2, hits give low values 1.02 | locus YOR144C, strain elg1, hits give low values 1.03 | locus YOR184W, strain ser1, hits give low values 1.04 | locus YOR316C, strain cot1, hits give low values 1.01 | [13] 1.02 | [14] 1.01 | locus YPR119W, strain clb2, hits give low values 1.03 | locus YPR141C, strain kar3, hits give low values 1.01 | locus YPR163C, strain tif3, hits give low values 1.04 | locus YPR167C, strain met16, hits give low values 1.02 | strain wtn01, hits give low values 1.01

CCOC(=O)NC(=O)c1cn(Cc2cccs2)c(=O)[nH]c1=O
inactive: [1] 0.999 | [2] 1.02 | [3] 1 | [4] 1.02 | [5] 0.996 | [6] 0.993 | [7] 0.998 | [8] 1 | locus YHR087W, strain rtc3, hits give low values 1.01 | locus YJL187C, strain SWE1, hits give low values 1.01 | [9] 0.988 | locus YJR075W, strain HOC1, hits give low values 1.01 | [10] 1.01 | locus YLR058C, strain SHM2 (second series), hits give low values 1.01 | locus YLR085C, strain ARP6, hits give low values 1.03 | [11] 0.999 | locus YML094W, strain GIM5, hits give low values 1.01 | locus YMR219W, strain ESC1, hits give low values 1.01 | locus YMR263W, strain SAP30, hits give low values 1.01 | locus YNL128W, strain TEP1, hits give low values 0.984 | [12] 0.983 | locus YNL298W, strain CLA4 (second series), hits give low values 1.02 | locus YNL322C, strain KRE1, hits give low values 1 | locus YNR030W, strain Alg12, hits give low values 1.01 | locus YOL006C, strain TOP1, hits give low values 0.997 | [13] 1.06 | [14] 1.02 | locus YPR135W, strain CTF4, hits give low values 0.96
